Results on 32 molecules are retold here after the supplement of paper PMC7530171.

Structures can show the parent of a compound that is named as a salt. ± gives the standard deviation.

The subject of test [1] is THP-1. Nature of the test: THP-1 cell loss relative to DMSO control; higher = more host cell loss (toxicity); extreme values may be limits of the assay. The following applies: 10 µM; 4 days; infection: M. tuberculosis H37Rv. As to the method:
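OICR kinase inhibitor library screened in duplicate at 10 uM against M. tuberculosis-infected THP-1 macrophages, 4 days at 37 C. THP-1 cell loss (cytotoxicity or loss of adherence) was quantified from Hoechst-stained nuclei counts by high-content imaging and normalised to the 1% DMSO control; 100 = complete loss of host cells.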

Test [2] relates to THP-1 macrophages infected with Mycobacterium tuberculosis H37Rv. Nature of the test: intracellular M.tb growth inhibition relative to DMSO (0) and 4 uM bedaquiline (100); higher = stronger inhibition of intracellular bacterial growth. The following applies: 10 µM; 4 days. As for the experimental part: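 OICR kinase inhibitor library screened in duplicate at 10 uM against THP-1 macrophages (PMA-differentiated) infected with M. tuberculosis H37Rv-pTEC27 (tdTomato RFP), 4 days at 37 C. Rows with complete host cell loss (placeholder inhibition 0, cell loss 100) were removed.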

In test [1], `O=C1NC(=O)C(c2ccccc2[N+](=O)[O-])=C1Nc1ccc(O)c(Cl)c1` returned a THP-1 cell loss of 3.73 ± 5.3%. Moreover, in test [2], the “intracellular M.tb growth inhibition” value is -38.8 ± 82%.
Molecule `C[S+]([O-])c1ccc(-c2nc(-c3ccc(F)cc3)c(-c3ccncc3)[nH]2)cc1` (centres undefined) registered a THP-1 cell loss in test [1] of 22.7 ± 8.7%. Besides, the “intracellular M.tb growth inhibition” value in test [2] was determined as 14.3 ± 12%.
The corresponding values for `CC[C@H](CO)Nc1nc(NCc2ccccc2)c2ncn(C(C)C)c2n1` [Roscovitine] are 53.5 ± 2.5% and -23.1 ± 47%.
`Cn1c(=O)n(-c2ccc(C(C)(C)C#N)cc2)c2c3cc(-c4cnc5ccccc5c4)ccc3ncc21`: the THP-1 cell loss in test [1] amounted to 36.6 ± 7.3%. Further, in test [2], the “intracellular M.tb growth inhibition” value came out at 26.6 ± 26%.
In test [1], `COc1cc(CCc2cc(NC(=O)c3ccc(N4CC(C)NC(C)C4)cc3)n[nH]2)cc(OC)c1` (centres undefined) yielded a THP-1 cell loss of 45.7 ± 11%. For the same molecule, the “intracellular M.tb growth inhibition” value in test [2] was -216 ± 180%.
`c1cc(OCCN2CCCCC2)cc(-c2n[nH]c3ccc(-c4nnc[nH]4)cc23)c1` gave a THP-1 cell loss in test [1] of 3.37 ± 4.8%. For the same molecule, the “intracellular M.tb growth inhibition” value in test [2] was -65.3 ± 120%.
Molecule `COc1cc2nccc(Oc3ccc(NC(=O)Nc4ccc(F)cc4F)c(F)c3)c2cc1OC` gave a THP-1 cell loss in test [1] of 8.51 ± 5.2%. For the same molecule, the “intracellular M.tb growth inhibition” value in test [2] was found to be 25.2 ± 4.6%.
Regarding `COc1cc(Oc2ccnc3cc(OC)c(OC)cc23)ccc1NC(=O)NC(C)c1nccs1` (racemic), the THP-1 cell loss in test [1] was determined as 10.7 ± 4.6%. Further, the “intracellular M.tb growth inhibition” value in test [2] was -40.9 ± 140%.
`NC(=O)c1ccc2nc(-c3ccc(Oc4ccc(Cl)cc4)cc3)[nH]c2c1` [Chk2 Inhibitor II] showed a THP-1 cell loss in test [1] of 48.8 ± 4.4%. Also, the “intracellular M.tb growth inhibition” value in test [2] turned out to be 38.6 ± 14%.
`COc1cc2ncnc(Nc3ccc(Oc4ccccc4)cc3)c2cc1OC` yielded a THP-1 cell loss in test [1] of 0%. Moreover, the “intracellular M.tb growth inhibition” value in test [2] was determined as 41.9 ± 47%.
Take `O=C(Nc1cccc(Nc2ncc(Br)c(NCCc3cnc[nH]3)n2)c1)N1CCCC1`: in test [1], the THP-1 cell loss amounted to 36 ± 15%. Moreover, in test [2], the “intracellular M.tb growth inhibition” value was -256 ± 330%.
Regarding `Nc1ncnc2nc(-c3ccc(N4CCOCC4)nc3)cc(-c3cccc(Br)c3)c12` [ABT-702 dihydrochloride], the THP-1 cell loss in test [1] worked out at 24.4 ± 13%. Besides, the “intracellular M.tb growth inhibition” value in test [2] worked out at 29.6 ± 24%.
Regarding `Cn1cc(-c2ccc3nnc(Sc4ccc5ncccc5c4)n3n2)cn1`, in test [1], the THP-1 cell loss came to 10.4 ± 3.7%. Moreover, in test [2], the “intracellular M.tb growth inhibition” value is -164 ± 130%.
The corresponding values for `Cc1cc(N2CCOCC2)cc2[nH]c(-c3c(NC[C@@H](O)c4cccc(Cl)c4)cc[nH]c3=O)nc12` are 21.7 ± 10% and -36.6 ± 15%.
`NC(=O)c1ccc2[nH]ccc2c1`: in test [1], the THP-1 cell loss is 50 ± 71%. The “intracellular M.tb growth inhibition” value in test [2] came to 10.6 ± 2.2%.
`COc1ccc(CNC(=O)Nc2ncc([N+](=O)[O-])s2)cc1` came in with a THP-1 cell loss in test [1] of 80.8 ± 27%. Also, in test [2], the “intracellular M.tb growth inhibition” value worked out at 20.1 ± 28%.
For the molecule `CCCS(=O)(=O)Nc1ccc(F)c(C(=O)c2c[nH]c3ncc(Cl)cc23)c1F`, the THP-1 cell loss in test [1] stood at 11.5 ± 14%. For the same molecule, the “intracellular M.tb growth inhibition” value in test [2] is 30.7 ± 35%.
`Fc1ccc(Cl)cc1-c1nc(Nc2ccncc2)c2nccnc2n1` returned a THP-1 cell loss in test [1] of 7.31 ± 3.9%. In addition, the “intracellular M.tb growth inhibition” value in test [2] came out at 36.5 ± 10%.
`O=C1c2ccc(O)c(O)c2C(=O)c2c(O)ccc(O)c21` [Quinalizarin] had a THP-1 cell loss in test [1] of 4.66 ± 6.6%. In addition, the “intracellular M.tb growth inhibition” value in test [2] was -115 ± 210%.
The corresponding values for `Cn1cnc2c(NCc3ccccc3)nc(NCCO)nc21` [Olomoucine] are 3.14 ± 4.4% and -10.5 ± 23%.
The corresponding values for `Cc1cc(C(=O)Nc2cc(Nc3ccc4c(/C=C/c5ccccn5)n[nH]c4c3)ccc2F)n(C)n1` are 54.6 ± 11% and -16.4 ± 71%.
The corresponding values for `COc1cc(SC)ccc1C(=O)N1CCC(Cc2ccccc2)CC1` are 0.379 ± 0.54% and 41.8 ± 12%.
As for `C[C@@H](Oc1cc(-n2cnc3ccc(CN4CCN(C)CC4)cc32)sc1C(N)=O)c1ccccc1C(F)(F)F`, the THP-1 cell loss in test [1] was found to be 23.7 ± 4.8%. Besides, the “intracellular M.tb growth inhibition” value in test [2] was -31.9 ± 42%.
With `COc1cc2ncc(-c3ccccc3)nc2cc1OC` [Tyrphostin AG-1296], in test [1], the THP-1 cell loss is 0%. The “intracellular M.tb growth inhibition” value in test [2] was determined as 1.21 ± 2%.
For `COc1cc2c(Oc3ccc4[nH]c(C)cc4c3F)ncnc2cc1OCCCN1CCCC1` [Cediranib], in test [1], the THP-1 cell loss came to 91.7 ± 12%. Moreover, in test [2], the “intracellular M.tb growth inhibition” value came out at 6.57 ± 9.3%.
For `CO[C@@H]1[C@H](N(C)C(=O)c2ccccc2)C[C@H]2O[C@]1(C)n1c3ccccc3c3c4c(c5c6ccccc6n2c5c31)C(=O)NC4`, the THP-1 cell loss in test [1] came out at 30.8 ± 4.7%. The “intracellular M.tb growth inhibition” value in test [2] came to 60.7 ± 13%.
As for `CN(C)CC(C)(C)CNc1nn2c(-c3ccccc3)nnc2cc1C1CCC1`, the THP-1 cell loss in test [1] is 18.4 ± 1.3%. In addition, the “intracellular M.tb growth inhibition” value in test [2] was -56.3 ± 120%.
The molecule `O=C1NCCCc2c1oc1ccc(O)cc21` displayed a THP-1 cell loss in test [1] of 6.23 ± 8.8%. Further, the “intracellular M.tb growth inhibition” value in test [2] worked out at 11 ± 28%.
In turn, `NCc1ccc(Nc2ncc(F)c(Nc3ccccc3)n2)cc1` [Dianilinopyrimidine_01] displayed a THP-1 cell loss in test [1] of 88.5 ± 16%. The “intracellular M.tb growth inhibition” value in test [2] amounted to 99.2 ± 230%.
The corresponding values for `NC(=O)c1sc2c([N+](=O)[O-])cc(C(F)(F)F)cc2[n+]1[O-]` [Cyclapolin 9] are 35.6 ± 12% and -65.9 ± 140%.
Consider `CC[C@H](Nc1ncnc2[nH]cnc12)c1nc2cccc(F)c2c(=O)n1-c1ccccc1`, for which, in test [1], the THP-1 cell loss is 35.9 ± 6.3%. Moreover, in test [2], the “intracellular M.tb growth inhibition” value was -236 ± 290%.
Take `COc1cc2ncn(-c3cc(OCc4ccccc4C(F)(F)F)c(C(N)=O)s3)c2cc1OC`: the THP-1 cell loss in test [1] was 12.2 ± 11%. Besides, the “intracellular M.tb growth inhibition” value in test [2] came out at 38.7 ± 14%.
